{"source": "PubChem BioAssay (NCI)", "note": "This is part of a sample that, as a whole, favours compounds with a hit. Of some 83,000 tested, about 20% had one in any assay.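 Activity criterion: percent growth below 10, measured after cells in 96-well plates were exposed to a single compound concentration for 48 hours.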 Activity calls are given as the source filed them."}
{"test_system": "MDA-MB-468 breast", "experiment": "NCI-60 one-dose screen, 48 h (100 = growth as untreated, 0 = no growth, -100 = all killed)", "settings": "10 µM unless noted"}
{"smiles": "O=[N+]([O-])c1cccc(-c2nc3sccn3c2-c2ccnc(NCCCNS(=O)(=O)c3ccc(C(F)(F)F)cc3)n2)c1", "growth": "22.8% (inactive)"}
{"smiles": "COc1ccc2[nH]cc(-c3nc(-c4c[nH]c5ncccc45)cs3)c2c1", "growth": "39.1% (inactive)"}
{"smiles": "FC(F)(F)c1cc(NC2=NCCN=C(Nc3cc(C(F)(F)F)cc(C(F)(F)F)c3)SS2)cc(C(F)(F)F)c1", "growth": "23.6% (inactive)"}
{"smiles": "O=C(O)CCCl", "growth": "94.6% (inactive)"}
{"smiles": "C/C=C(\\C)C(C(=O)NC1CCCCC1)N(C(=O)C1CCc2cc(F)ccc2O1)c1ccc(Cl)cc1", "note": "(stereo not given)", "growth": "97% (inactive)"}
{"smiles": "OCCN(CCO)c1ccc2ccccc2c1", "growth": "107% (inactive)"}
{"smiles": "O=C(CSc1nc2ccccc2c(=O)n1CCc1ccccc1)Nc1ccc(S(=O)(=O)Nc2ccc(Cl)nn2)cc1", "growth": "103% (inactive)"}
{"smiles": "S=c1cc(S)c2cc(Br)ccc2[nH]1", "growth": "104% (inactive)"}
{"smiles": "c1ccc2[nH]c(-c3cc(-c4ccc5c(c4)OCO5)n[nH]3)nc2c1", "growth": "51.2% (inactive)"}
{"smiles": "COc1cc(OC)c2c(c1Cl)O[C@]1(C2=O)C(OCc2ccccc2)=CC(=O)C[C@H]1C", "growth": "-4.52% (active)"}
{"smiles": "Cc1ccc(C(=O)CC(=O)C(F)(F)C(F)(F)C(F)(F)F)s1", "growth": "102% (inactive)"}
{"smiles": "Cc1ccc(-c2nc(/C=C3/C(=O)Nc4ccccc43)c3ccccn23)cc1", "growth": "69.6% (inactive)"}
{"smiles": "C/C(=C(/c1ccc(O)cc1)c1ccc(OCCN2CCCC2)cc1)c1ccc(Cl)cc1", "growth": "13.5% (inactive)"}
{"smiles": "Cc1nc(-c2cc3ccccc3c(N3CCN(C)CC3)n2)cs1", "growth": "87% (inactive)"}
{"smiles": "COc1ccc(-c2c3c(cn2Cc2cccc(OC)c2)-c2oncc2CCC3)cc1", "growth": "88.7% (inactive)"}
{"smiles": "COc1cc(C(C)=C(c2ccc(OCCN(C)C)cc2)c2ccc(OCCN(C)C)cc2)ccc1F", "growth": "93.3% (inactive)"}
{"smiles": "COC(=O)CCc1n(Cc2ccc3ccccc3c2)c2ccccc2[n+]1Cc1ccc2ccccc2c1", "growth": "-15% (active)"}
{"smiles": "CCOC(=O)CN(c1sc(C)c(C)c1C(=O)OCC)S(=O)(=O)c1ccc(C)cc1", "growth": "89.6% (inactive)"}
{"smiles": "Cc1c(C(=O)/C=C/c2csc3ccccc23)[n+](=O)c2ccccc2n1[O-]", "growth": "-16.5% (active)"}
{"smiles": "CC(C)(C)CC(C)(C)c1ccc(O)c(Cc2ccc(Cl)cc2Cl)c1", "growth": "-88.6% (active)"}
{"smiles": "COc1cccc2nc(Nc3cccc(NC(=O)c4cc(N5CCOCC5)cc(C(F)(F)F)c4)c3)ccc12", "growth": "67.3% (inactive)"}
{"smiles": "CCC(=O)N1C/C(=C/c2ccc(OC)cc2)C(=O)/C(=C/c2ccc(OC)cc2)C1", "growth": "-25.6% (active)"}
{"smiles": "COc1ccc(-c2nc(N3CCCC3=O)sc2Br)cc1OC", "growth": "94.8% (inactive)"}
{"smiles": "C/C(=C(/C)C1CC1CCN(C(=O)c1ccccn1)S(=O)(=O)c1ccc(C)cc1)C1CCCCC1", "note": "(stereo not given)", "growth": "75.7% (inactive)"}
{"smiles": "Nc1c(C(=O)c2ccccc2)sc2nc(-c3cnccn3)cc(-c3cccs3)c12", "growth": "111% (inactive)"}
{"smiles": "COc1ccc(-c2no[n+]([O-])c2Nc2ccccc2Br)cc1", "growth": "93.3% (inactive)"}
{"smiles": "CN1CCN(Cc2ccc(NC(=O)c3cncc(C#Cc4cnc5ccc(N6CCN(C)CC6)nn45)c3)cc2C(F)(F)F)CC1", "growth": "-75.2% (active)"}
{"smiles": "N#C/C(=C\\c1ccc(-c2ccc(Cl)cc2)o1)c1ccc(Cl)cc1", "growth": "82.2% (inactive)"}
{"smiles": "COc1cc(C2=NN(C(C)=O)C(c3cccc(Nc4ccnc5cc(C(F)(F)F)ccc45)c3)C2)cc(OC)c1OC", "note": "(stereo not given)", "growth": "50.5% (inactive)"}
{"smiles": "COc1ccc(C/C(C)=C(\\c2ccc(Cl)cc2)c2ccc(OCCCN(C)C)cc2)cc1", "growth": "59.7% (inactive)"}
{"smiles": "COc1ccc(OC)c(/C=C/C(=O)c2c(C)nc3ccccc3c2/C=C/c2ccccc2)c1", "growth": "60.5% (inactive)"}
{"smiles": "COc1cc(NC(C)CCCN)c2ncccc2c1Oc1ccc(Cl)cc1", "note": "(stereo not given)", "growth": "58.6% (inactive)"}
{"smiles": "N#Cc1c(-c2ccccc2)cc(-c2ccccc2)n(CCCCCCC(=O)O)c1=O", "growth": "88.9% (inactive)"}
{"smiles": "O=C(/C=C/c1cc2ccccc2[nH]c1=O)c1ccc2c(c1)OCO2", "growth": "114% (inactive)"}
{"smiles": "Cc1nc2ccccc2n1C(=O)C[C@@H]1NC(=S)NC1=O", "growth": "95.7% (inactive)"}
{"smiles": "CN1C(=O)N(C)C2(c3ccccc3)N(CC(=O)Nc3ccccc3O)C(=O)NC12c1ccccc1", "note": "(stereo not given)", "growth": "104% (inactive)"}
{"smiles": "CCOC(=O)c1ccc(C(=N)N)cc1", "growth": "106% (inactive)"}
{"smiles": "CN1CCN(CCCn2c3c(sc4ncccc43)c(=O)n3nnc(-c4ccccc4)c23)CC1", "growth": "98.6% (inactive)"}
{"smiles": "CCOC(=O)C(C(C)=O)c1nc2sc3cc(Cl)ccc3n2c(=N)c1C#N", "note": "(stereo not given)", "growth": "4.75% (active)"}
{"smiles": "CCCCCCCCO/N=C\\c1c2c(O)c3c(O)c(C)c4c(c3c1O)C(=O)C(C)(O/C=C\\C(OC)C(C)C(OC(C)=O)C(C)C(O)C(C)C(O)C(C)/C=C\\C=C(\\C)C(=O)N2)O4", "note": "(stereo not given)", "growth": "3.49% (active)"}
